Measured values from ChEMBL document CHEMBL1961873, “Compounds: GSK PKIS; Assays: Nanosyn kinase panel” (2012).

Key:
[1] = molecular target: T1, 3-phosphoinositide-dependent protein kinase 1 (Homo sapiens) (UniProt O15530); details: at 0.1 µM;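 note: values are mean inhibition of PDK1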
T1 sequence (whole entry): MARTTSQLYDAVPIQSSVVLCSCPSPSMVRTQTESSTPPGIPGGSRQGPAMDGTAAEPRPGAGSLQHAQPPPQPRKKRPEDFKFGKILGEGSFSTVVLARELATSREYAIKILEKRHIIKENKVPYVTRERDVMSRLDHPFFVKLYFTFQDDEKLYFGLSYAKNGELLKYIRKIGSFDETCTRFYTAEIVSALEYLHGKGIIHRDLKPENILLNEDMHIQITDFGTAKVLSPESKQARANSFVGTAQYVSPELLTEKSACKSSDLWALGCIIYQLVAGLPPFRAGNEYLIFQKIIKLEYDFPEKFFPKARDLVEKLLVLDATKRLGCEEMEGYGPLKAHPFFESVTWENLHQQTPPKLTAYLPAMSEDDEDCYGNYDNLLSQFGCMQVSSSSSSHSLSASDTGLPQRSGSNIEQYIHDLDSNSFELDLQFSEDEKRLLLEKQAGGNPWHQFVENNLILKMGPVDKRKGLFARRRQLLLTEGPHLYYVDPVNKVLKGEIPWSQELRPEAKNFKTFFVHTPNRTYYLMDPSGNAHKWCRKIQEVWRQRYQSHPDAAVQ

[2] = molecular target: cAMP-dependent protein kinase catalytic subunit alpha (Homo sapiens) (UniProt P17612); details: at 0.1 µM
[3] = molecular target: cAMP-dependent protein kinase catalytic subunit alpha (Homo sapiens) (UniProt P17612); details: at 1 µM
[4] = molecular target: Protein kinase C alpha type (Homo sapiens) (UniProt P17252); details: at 0.1 µM
[5] = molecular target: Protein kinase C alpha type (Homo sapiens) (UniProt P17252); details: at 1 µM
[6] = molecular target: Protein kinase C beta type (Homo sapiens) (UniProt P05771); details: at 0.1 µM
[7] = molecular target: Protein kinase C beta type (Homo sapiens) (UniProt P05771); details: at 1 µM
[8] = molecular target: Protein kinase C eta type (Homo sapiens) (UniProt P24723); details: at 0.1 µM
[9] = molecular target: Protein kinase C eta type (Homo sapiens) (UniProt P24723); details: at 1 µM
[10] = molecular target: Protein kinase C gamma type (Homo sapiens) (UniProt P05129); details: at 0.1 µM
[11] = molecular target: Protein kinase C gamma type (Homo sapiens) (UniProt P05129); details: at 1 µM
[12] = molecular target: T2, Protein kinase C iota type (Homo sapiens) (UniProt P41743); details: at 0.1 µM
T2 sequence (whole entry): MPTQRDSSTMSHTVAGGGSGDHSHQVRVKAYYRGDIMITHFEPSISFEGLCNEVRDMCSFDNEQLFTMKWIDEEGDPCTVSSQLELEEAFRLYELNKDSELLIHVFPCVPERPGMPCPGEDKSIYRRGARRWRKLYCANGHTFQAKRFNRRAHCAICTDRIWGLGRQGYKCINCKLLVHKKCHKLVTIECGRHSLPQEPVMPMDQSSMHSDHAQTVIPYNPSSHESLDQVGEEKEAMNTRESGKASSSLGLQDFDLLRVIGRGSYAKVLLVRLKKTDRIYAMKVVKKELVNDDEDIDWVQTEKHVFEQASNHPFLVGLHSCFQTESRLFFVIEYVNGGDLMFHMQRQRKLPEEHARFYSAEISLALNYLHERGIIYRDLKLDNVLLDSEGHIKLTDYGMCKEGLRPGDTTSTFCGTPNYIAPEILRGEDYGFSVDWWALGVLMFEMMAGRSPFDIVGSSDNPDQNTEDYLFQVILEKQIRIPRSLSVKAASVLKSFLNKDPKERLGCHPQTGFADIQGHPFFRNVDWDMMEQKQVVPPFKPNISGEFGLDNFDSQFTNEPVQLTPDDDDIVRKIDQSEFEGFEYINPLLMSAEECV

[13] = molecular target: T2, Protein kinase C iota type (Homo sapiens); details: at 1 µM
[14] = molecular target: Protein kinase C theta type (Homo sapiens) (UniProt Q04759); details: at 0.1 µM
[15] = molecular target: Protein kinase C theta type (Homo sapiens) (UniProt Q04759); details: at 1 µM
[16] = molecular target: Protein kinase C beta type (Homo sapiens) (UniProt P05771); details: at 0.1 µM; remark: listed apart in the source
[17] = molecular target: Protein kinase C beta type (Homo sapiens) (UniProt P05771); details: at 1 µM; remark: listed apart in the source
[18] = molecular target: T3, Serine/threonine-protein kinase D1 (Homo sapiens) (UniProt Q15139); details: at 0.1 µM
T3 sequence (whole entry): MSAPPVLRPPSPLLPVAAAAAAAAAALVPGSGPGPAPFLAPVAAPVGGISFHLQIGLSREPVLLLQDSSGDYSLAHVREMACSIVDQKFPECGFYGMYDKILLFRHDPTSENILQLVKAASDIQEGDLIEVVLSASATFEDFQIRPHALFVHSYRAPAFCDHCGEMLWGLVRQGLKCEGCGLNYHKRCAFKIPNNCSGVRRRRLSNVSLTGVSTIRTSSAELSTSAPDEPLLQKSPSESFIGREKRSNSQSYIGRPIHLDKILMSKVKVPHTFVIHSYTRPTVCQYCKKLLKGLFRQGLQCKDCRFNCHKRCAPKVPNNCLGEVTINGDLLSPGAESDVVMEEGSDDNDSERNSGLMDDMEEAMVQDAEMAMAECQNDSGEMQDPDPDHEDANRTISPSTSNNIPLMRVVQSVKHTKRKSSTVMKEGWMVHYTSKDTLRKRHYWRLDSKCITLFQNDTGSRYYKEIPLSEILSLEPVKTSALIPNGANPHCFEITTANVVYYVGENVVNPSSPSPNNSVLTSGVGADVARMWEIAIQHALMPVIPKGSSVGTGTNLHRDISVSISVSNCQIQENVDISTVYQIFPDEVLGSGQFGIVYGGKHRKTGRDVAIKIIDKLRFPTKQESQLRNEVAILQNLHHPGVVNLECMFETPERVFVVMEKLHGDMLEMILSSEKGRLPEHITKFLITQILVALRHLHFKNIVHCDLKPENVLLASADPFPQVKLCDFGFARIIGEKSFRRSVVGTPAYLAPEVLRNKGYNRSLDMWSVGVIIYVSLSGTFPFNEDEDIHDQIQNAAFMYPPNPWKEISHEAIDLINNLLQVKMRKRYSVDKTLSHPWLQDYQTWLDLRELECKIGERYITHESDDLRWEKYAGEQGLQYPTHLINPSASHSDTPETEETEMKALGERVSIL

[19] = molecular target: T3, Serine/threonine-protein kinase D1 (Homo sapiens); details: at 1 µM
[20] = molecular target: T4, Serine/threonine-protein kinase D2 (Homo sapiens) (UniProt Q9BZL6); details: at 0.1 µM;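 note: reported percent inhibition values are means, part of the GSK PKIS kinase panel screen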
T4 sequence (whole entry): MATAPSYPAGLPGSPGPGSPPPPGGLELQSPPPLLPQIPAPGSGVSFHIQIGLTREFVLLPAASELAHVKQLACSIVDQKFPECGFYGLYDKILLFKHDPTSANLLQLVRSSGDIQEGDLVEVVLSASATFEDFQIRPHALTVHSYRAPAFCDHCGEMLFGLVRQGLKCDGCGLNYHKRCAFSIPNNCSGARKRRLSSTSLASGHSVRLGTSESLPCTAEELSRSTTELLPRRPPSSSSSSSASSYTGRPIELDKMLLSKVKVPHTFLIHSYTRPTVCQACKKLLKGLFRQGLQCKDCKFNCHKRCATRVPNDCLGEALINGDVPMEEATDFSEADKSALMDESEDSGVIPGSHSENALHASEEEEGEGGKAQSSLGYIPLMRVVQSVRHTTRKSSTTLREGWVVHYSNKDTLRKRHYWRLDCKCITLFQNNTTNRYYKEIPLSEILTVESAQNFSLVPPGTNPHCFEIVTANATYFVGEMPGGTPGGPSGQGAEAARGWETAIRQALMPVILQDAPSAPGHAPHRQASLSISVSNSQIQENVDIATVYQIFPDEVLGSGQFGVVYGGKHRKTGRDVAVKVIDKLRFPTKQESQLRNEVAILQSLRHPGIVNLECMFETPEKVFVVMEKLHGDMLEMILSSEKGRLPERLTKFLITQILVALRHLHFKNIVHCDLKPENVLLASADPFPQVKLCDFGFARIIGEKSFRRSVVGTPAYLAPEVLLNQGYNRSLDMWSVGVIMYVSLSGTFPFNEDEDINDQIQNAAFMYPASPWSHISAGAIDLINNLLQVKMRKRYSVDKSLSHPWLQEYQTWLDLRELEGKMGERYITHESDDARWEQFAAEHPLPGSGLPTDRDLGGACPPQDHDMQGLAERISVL

Chain of Protein kinase C theta type (Homo sapiens) (Q04759 whole entry, looked up): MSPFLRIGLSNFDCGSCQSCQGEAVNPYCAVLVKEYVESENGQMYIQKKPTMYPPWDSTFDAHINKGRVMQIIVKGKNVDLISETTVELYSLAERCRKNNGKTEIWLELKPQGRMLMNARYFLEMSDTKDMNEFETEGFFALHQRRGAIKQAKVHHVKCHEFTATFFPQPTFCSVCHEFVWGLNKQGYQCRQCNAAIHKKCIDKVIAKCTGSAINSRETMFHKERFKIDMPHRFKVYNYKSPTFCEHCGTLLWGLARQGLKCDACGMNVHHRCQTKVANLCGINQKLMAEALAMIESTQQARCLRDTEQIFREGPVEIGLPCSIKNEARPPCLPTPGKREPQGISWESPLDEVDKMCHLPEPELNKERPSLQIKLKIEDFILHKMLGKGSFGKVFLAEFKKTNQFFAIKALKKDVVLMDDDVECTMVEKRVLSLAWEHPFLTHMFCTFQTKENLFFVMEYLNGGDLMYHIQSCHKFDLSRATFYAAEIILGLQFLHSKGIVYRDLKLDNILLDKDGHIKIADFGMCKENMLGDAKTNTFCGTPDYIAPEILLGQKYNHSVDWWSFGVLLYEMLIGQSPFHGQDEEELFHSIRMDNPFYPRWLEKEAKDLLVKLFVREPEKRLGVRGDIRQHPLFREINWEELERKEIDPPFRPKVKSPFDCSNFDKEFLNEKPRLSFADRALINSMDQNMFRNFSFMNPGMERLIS
Chain of Protein kinase C beta type (Homo sapiens) (P05771 2-671 limits assumed): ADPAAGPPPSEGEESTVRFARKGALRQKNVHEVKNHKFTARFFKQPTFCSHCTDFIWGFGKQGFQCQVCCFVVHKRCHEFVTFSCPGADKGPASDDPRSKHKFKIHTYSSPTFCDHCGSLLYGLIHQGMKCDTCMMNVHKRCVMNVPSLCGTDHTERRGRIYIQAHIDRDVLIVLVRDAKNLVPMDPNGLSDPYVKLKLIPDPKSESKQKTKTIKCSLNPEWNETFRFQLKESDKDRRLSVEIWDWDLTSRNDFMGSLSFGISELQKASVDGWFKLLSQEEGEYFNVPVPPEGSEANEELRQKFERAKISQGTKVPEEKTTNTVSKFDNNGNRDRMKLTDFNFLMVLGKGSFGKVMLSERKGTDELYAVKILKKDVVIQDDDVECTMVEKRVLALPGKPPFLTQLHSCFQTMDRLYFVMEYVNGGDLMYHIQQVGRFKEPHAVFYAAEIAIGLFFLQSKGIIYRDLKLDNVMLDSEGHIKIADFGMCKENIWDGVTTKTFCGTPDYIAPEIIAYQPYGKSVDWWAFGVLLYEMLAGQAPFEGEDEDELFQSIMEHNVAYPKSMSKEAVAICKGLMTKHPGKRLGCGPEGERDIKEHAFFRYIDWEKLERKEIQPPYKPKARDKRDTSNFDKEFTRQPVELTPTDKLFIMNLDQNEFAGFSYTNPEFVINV
Chain of Protein kinase C eta type (Homo sapiens) (P24723 whole entry): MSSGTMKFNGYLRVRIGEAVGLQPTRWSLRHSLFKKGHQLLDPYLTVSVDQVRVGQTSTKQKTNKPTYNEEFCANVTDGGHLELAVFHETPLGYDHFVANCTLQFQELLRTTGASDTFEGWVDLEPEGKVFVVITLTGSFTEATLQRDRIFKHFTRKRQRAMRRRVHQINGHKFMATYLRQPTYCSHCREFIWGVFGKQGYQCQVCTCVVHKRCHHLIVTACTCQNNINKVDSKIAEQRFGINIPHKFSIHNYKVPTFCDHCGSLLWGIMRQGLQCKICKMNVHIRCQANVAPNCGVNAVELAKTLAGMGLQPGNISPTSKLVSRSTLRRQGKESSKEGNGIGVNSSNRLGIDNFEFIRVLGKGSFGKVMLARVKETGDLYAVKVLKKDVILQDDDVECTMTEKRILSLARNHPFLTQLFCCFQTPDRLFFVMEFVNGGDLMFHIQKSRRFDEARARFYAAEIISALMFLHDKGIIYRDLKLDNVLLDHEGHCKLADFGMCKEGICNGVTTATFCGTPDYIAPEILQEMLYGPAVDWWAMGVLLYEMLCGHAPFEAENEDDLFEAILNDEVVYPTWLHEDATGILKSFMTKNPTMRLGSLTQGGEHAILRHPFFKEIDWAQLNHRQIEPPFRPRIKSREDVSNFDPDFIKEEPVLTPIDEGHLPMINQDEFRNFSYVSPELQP

Row | SMILES | inhibition [1] | inhibition [2] | inhibition [3] | inhibition [4] | inhibition [5] | inhibition [6] | inhibition [7] | inhibition [8] | inhibition [9] | inhibition [10] | inhibition [11] | inhibition [12] | inhibition [13] | inhibition [14] | inhibition [15] | inhibition [16] | inhibition [17] | inhibition [18] | inhibition [19] | inhibition [20]
1 | NC(=O)c1sc(-n2cnc3cc(C(F)(F)F)ccc32)cc1OCc1ccccc1Br | 2.62% | 2.16% | 1.95% | 0.19% | 1.07% | 0.86% | -1.32% | 3.02% | -0.28% | 0.48% | 2.52% | 0.97% | 0.63% | 0.18% | 0.55% | 0.4% | 0.57% | 1.33% | 1.94% | 1.96%
2 | COc1cc2c(cc1Nc1nc(Nc3ccsc3C(N)=O)c3cc[nH]c3n1)N(C(=O)CN(C)C)CCC2 | 0.7% | 4.62% | 3.81% | 1.91% | 10.2% | -0.18% | 1.94% | 1.28% | 3.46% |  |  | -0.4% | -0.5% | 4.39% | 10.2% | -1.27% | 2.49% | 3.95% | 19.8% | 12.2%
3 | COc1cccc(COc2cc(-n3cnc4ccccc43)sc2C(N)=O)c1 | 12.1% | 2.47% | 0.86% | -0.54% | 0% | -0.69% | 0.94% | 0.43% | 1.12% | 1.09% | 3.94% | -0.74% | -0.85% | 1.23% | 1.18% | 0.72% | 1.77% | 0.37% | 1.82% | 1.64%
4 | Cc1cc(-c2ccco2)cc(C)c1/C=C/c1cncc(-c2nn[nH]n2)c1 | -0.25% | -2.7% | 1.88% | 0.15% | 0.97% | -0.49% | 0.6% | 1.26% | 2.42% | 0.18% | 1.85% | 0.32% | -0.83% | 0.29% | -0.04% | -0.04% | -0.06% | 0.58% | 2.09% | 0.97%
5 | CCn1c(-c2nonc2N)nc2c(C#CC(C)(C)O)ncc(OC[C@@H]3CCCN3)c21 | 0.24% | 68.7% | 81.2% | 2.42% | 18.4% | 30.1% | 61.3% | 87.1% | 96.3% | 9.3% | 44.6% | 0.62% | 11.4% | 30% | 72.3% | 7.63% | 37.1% | 2.68% | 19.2% | 4.02%
6 | NS(=O)(=O)c1ccc(N/C=C2\C(=O)Nc3ccc4ncsc4c32)cc1 | 20.8% | 2.9% | 6.91% | 1.26% | 3.04% | -0.49% |  | 1.67% | 6.53% | 1.16% | 5.52% | 1.93% | 2.78% | 3.02% | 6.57% | 1.34% | 3.28% | 22.4% | 67.3% | 16.3%
7 | CCn1c(-c2nonc2N)nc2c(C#CC(C)(C)O)ncc(OCC3CCNCC3)c21 | 2.18% | 44.1% |  | -1.9% | 13.4% | 29.9% | 64.4% | 83.7% | 97.8% | 6.74% | 39.9% | -0.7% | 13.5% | 21.5% | 65.5% | 8.97% | 37.6% | -0.45% | 6.01% | -0.27%
